Tested on: VDR:RXRa (NR concentration 270 nM, RXRa partner concentration 90 nM)
Experiment: PBM binding z-score (relative to random genomic background probes); higher = stronger binding; sequences stand for … in GC…GCGATTGACAGCGTAGAATGAAGG
Experimental: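 Protein-binding microarray (Agilent 4x180K custom design, double-stranded 60-nt probes: 5' GC cap, 34-nt variable region, 24-nt constant primer region; full probe sequence given). Purified or IVT nuclear receptor:RXRα heterodimers (3:1 NR:RXRα, mostly 270:90 nM) or homodimers were incubated for 1 h in PBS with 2% milk and no ligand, then detected with Alexa488 antibodies. Fluorescence from o1-orientation probes (~5 replicates averaged) was converted to z-scores against 500 random hg19 background probes. Variable regions are seed direct-repeat (DR0–DR5) sites, all their single-nucleotide variants and half-site ablations.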

Sequence	PBM binding z-score
CGAACTAGGTCATCCAGGACAGTAAATACATTGA	4.71
CCTCGGAGGACAACAGTAGGTCAGAGCTGCCAGA	0.152
CCGACTGGGGCAGAACGGTTACCATACCATCCGG	-0.643
TCTAGTTGGTCACGGAGGTCACACCCGACGGGTA	5.67
TTACCAAGGTGTAGGTCGTTGATCCCTCTGTAGA	0.256
CCTCGGAGGACTACAGGAGGTCAGAGCTGCCAGA	1.26
ATCTCTAGGTAAAGATAGTTCACTGAATGCAAAT	1.37
CCAACTAGGTCAGAACAGGACAGTGAAGGATGAT	1.08
CAGCCTAGATCAGGGCCAGTATAGGAGGAACGTT	-0.746
AGAACGAGTGCAATGAGTTGATAGCACGGGTGGC	4.09
CGAACTAGGTCAAGGACAGGGAATCTCCGCACGC	1.09
ATCTCTAGGTAAAAATAGTTCAGTGAATGCAAAT	1.11
TCTCGGAGGACACGAAGGTCAGAGGTTTCCAGAG	2.59
GGAACGAGGGCAAAGTTGATCGCATCTGTCGACG	1.1
AGTCAAAGTTCACTAAGTAACGTAAGATTCAGCT	3.9
TAGTCTAGGTCATGGGCCAGTATACCACGCGAAC	2.13
TCGAGTAGGTTTGTCGGGGCATTCAGCCAACATA	0.467
TTACCAAGGTGAAGGGTCGTTGATGCACGCCTTG	1.7
GATACTGGGTCAGCTAGAGGCCAGAGTATGGAAA	0.938
CCTAGTTGGTCAAGAGGTCACACACCGGATATGA	4.64

Sequence	PBM binding z-score
TCGATTAGTTGAAGGGCAACCGACGAGTCCGTTT	0.389
CCGACTGGGGCATAAAGTTACCATAAGCCAGCCC	-0.432
AGAACGAGGGCATTGAGTTGATAGCACGGGTGGC	5.24
GGTACGAGGGCAAGTTGATAGCAGAGTTTGATGG	1.11
ATCTCTAGTTAAAGATAGTTCAGTGAATGCAAAT	1.04
TAGCCTAGGTCATTCAGGGGCCAGTTTAGAAAGC	3.16
TAGCCTAGGTCATGGGGCAGTATACCACGCGAAC	2.45
GCAGACAGGTGAAACGCAGGCAACTCAGGGTGGC	-0.567
CCTAGCGGGCCAATCTGGGTCACTCAAGGCTTGA	0.28
ATATGTAGGTTATCGGGTTATTCAGTTTGCGCAT	3.47
GCGACTGGGGCATCAGTAGGTTACCATAACTTAA	-0.141
TCAAATAGGTAAAGGTGAAAGTCGAACGATATGA	1.17
CCTAGTAGGTCAGGAGGTCACACACCGGATATGA	4.92
TCTAGTTGGTCACGGAGGTCACCCACGACGGGTA	5.63
TAGCCTAGGTCATGGGCCAGTAGACCACGCGAAC	1.85
ACTAGCAGGCCAAGTTTGGGTCACTTAAACAAAG	0.715
CAAACTAGGTCACCGGAAGTTCAAAGTCCGCATG	6.24
GCTAGTTGGTCAGTAAAAGGTCCCACACCGGTCG	-0.352
TCTAGTAGATCAACAGGAGGTTAAGAAAGATCGA	0.713
GCTTGTAGCTCAAGGTTAAGAAAGACTAAGCTAA	-0.0239
